# From PubChem BioAssay (EPA / NIEHS)
# Active and inactive are the calls of the source. How the source made its calls: active means hit-call score of the fitted dose curve at least 0.9, where 1 is the maximum; inactive means score below 0.9.
# Experiments:
# [1] = read-out: TIMP metallopeptidase inhibitor 2 (TIMP2), TIMP2 (gene 7077); experiment: BSK_KF3CT_TIMP2: BioMAP Diversity Plus: KF3CT Assay for TIMP metallopeptidase inhibitor 2 (TIMP2) Biomarker Activity (AID 2283071); conditions: primary human keratinocytes with fibroblasts; actives raise or lower the signal
# Procedure, shortened: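 Co-culture of human primary keratinocytes and foreskin fibroblasts, measured 24 h after chemical dosing. TIMP-2 quantified by ELISA and fitted in both directions relative to DMSO. Cytotoxicity checked in parallel cultures by SRB total-protein staining.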
# [2] = read-out: Transforming growth factor beta 1 (TGFb1), TGFB1 (gene 7040); experiment: BSK_KF3CT_TGFb1: BioMAP Diversity Plus: KF3CT Assay for Transforming growth factor beta 1 (TGFb1) Biomarker Activity (AID 2283072); conditions: primary human keratinocytes with fibroblasts; actives raise or lower the signal
# Procedure, shortened: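 Human keratinocyte/foreskin fibroblast co-culture; TGF-b1 measured by ELISA 24 h after dosing, fitted bidirectionally versus DMSO. Cytotoxicity checked in parallel cultures by total protein (SRB staining, 560 nm).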
# [3] = read-out: C-C motif chemokine 2 (Homo sapiens) (UniProt P13500); experiment: BSK_KF3CT_MCP1: BioMAP Diversity Plus: KF3CT Assay for Monocyte Chemoattractant Protein 1 (MCP1/CCL2) Biomarker Activity (AID 2283073); conditions: primary human keratinocytes with fibroblasts; actives raise or lower the signal
# Procedure, shortened: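 Human keratinocyte–foreskin fibroblast co-culture; MCP-1 measured by ELISA 24 h after dosing. Bidirectional fit vs DMSO; cytotoxicity tracked by SRB total protein in parallel cultures.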
# [4] = read-out: Matrix Metallopeptidase 9 (MMP9), MMP9 (gene 4318); experiment: BSK_KF3CT_MMP9: BioMAP Diversity Plus: KF3CT Assay for Matrix Metallopeptidase 9 (MMP9) Biomarker Activity (AID 2283074); conditions: primary human keratinocytes with fibroblasts; actives raise or lower the signal;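 on AC50: MMP9 protein level quantified by ELISA in the co-culture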
# Procedure, shortened: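 Human keratinocyte and foreskin fibroblast co-culture exposed to chemicals for 24 h; MMP9 biomarker measured by ELISA, bidirectional fitting relative to DMSO; cytotoxicity tracked by SRB total protein staining in parallel cultures.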
# [5] = read-out: urokinase plasminogen activator (uPA), PLAU (gene 5328); experiment: BSK_KF3CT_uPA: BioMAP Diversity Plus: KF3CT Assay for urokinase plasminogen activator (uPA) Biomarker Activity (AID 2283075); conditions: primary human keratinocytes with fibroblasts; actives raise or lower the signal
# Procedure, shortened: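 Primary human keratinocyte/foreskin fibroblast co-culture exposed to chemical; uPA measured by ELISA at 24 h. Bidirectional fit versus DMSO, with parallel SRB total-protein staining for cytotoxicity.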
# [6] = read-out: CD40, CD40 (gene 958); experiment: BSK_LPS_CD40: BioMAP Diversity Plus: LPS Assay for CD40 Biomarker Activity (AID 2283076); conditions: primary human HUVEC with PBMC; actives raise or lower the signal
# Procedure, shortened: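 HUVEC plus PBMC co-culture stimulated with LPS; CD40 quantified by ELISA 24 h after compound dosing. Fitting was bidirectional relative to DMSO. SRB staining of parallel cultures flagged overt cytotoxicity.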
# [7] = read-out: E-selectin (Homo sapiens) (UniProt P16581); experiment: BSK_LPS_Eselectin: BioMAP Diversity Plus: LPS Assay for Eselectin Biomarker Activity (AID 2283077); conditions: primary human HUVEC with PBMC; actives raise or lower the signal
# Procedure, shortened: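 Human umbilical vein endothelial cells co-cultured with PBMC under LPS stimulation; cell-surface E-selectin measured by ELISA 24 h after dosing. Change in either direction versus DMSO, with SRB total-protein staining in parallel cultures for cytotoxicity.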
# [8] = read-out: Interleukin-8 (IL8), CXCL8 (gene 3576); experiment: BSK_LPS_IL8: BioMAP Diversity Plus: LPS Assay for Interleukin-8 (IL8) Biomarker Activity (AID 2283078); conditions: primary human HUVEC with PBMC; actives raise or lower the signal
# Procedure, shortened: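 Human umbilical vein endothelial cells co-cultured with PBMC, LPS-stimulated, exposed to compound for 24 h. IL-8 quantified by ELISA; fitted in both directions against DMSO, with SRB total-protein staining of parallel cultures for cytotoxicity.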
# [9] = BSK_LPS_SRB: Viability Assessment in the BioMAP Diversity Plus: LPS Assay (AID 2283079); conditions: primary human HUVEC with PBMC;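 further: total protein by sulforhodamine B absorbance as a cytotoxicity measure; measured one day after compound addition; fitted in both directions against DMSO so loss or gain of signal counts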
# Procedure, shortened: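 Co-culture of human umbilical vein endothelial cells and PBMC, read 24 h after dosing. Total protein by 0.1% SRB staining after 10% TCA fixation, absorbance at 560 nm; bidirectional fit against DMSO.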
# [10] = read-out: Interleukin-1 alpha (IL1a), IL1A (gene 3552); experiment: BSK_LPS_IL1a: BioMAP Diversity Plus: LPS Assay for Interleukin-1 alpha (IL1a) Biomarker Activity (AID 2283080); conditions: primary human HUVEC with PBMC; actives raise or lower the signal
# Procedure, shortened: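 Human umbilical vein endothelial cells co-cultured with PBMC and stimulated with LPS; IL-1a measured by ELISA 24 h after dosing. Bidirectional fitting against DMSO; cytotoxicity checked by SRB staining in parallel cultures.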
# [11] = read-out: Monocyte Chemoattractant Protein-1 (MCP1), CCL2 (gene 6347); experiment: BSK_LPS_MCP1: BioMAP Diversity Plus: LPS Assay for Monocyte Chemoattractant Protein-1 (MCP1) Biomarker Activity (AID 2283081); conditions: primary human HUVEC with PBMC; actives raise or lower the signal;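 on AC50: secreted MCP-1 protein quantified by ELISA in culture supernatant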
# Procedure, shortened: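 Human umbilical vein endothelial cells co-cultured with PBMC, LPS-stimulated; secreted MCP-1 measured by ELISA 24 h after compound addition. Bidirectional curve fitting against DMSO baseline; SRB total-protein staining in parallel cultures for cytotoxicity.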
# [12] = BSK_LPS_PGE2: BioMAP Diversity Plus: LPS Assay for Prostaglandin E2 (PGE2) Biomarker Activity (AID 2283082); conditions: primary human HUVEC with PBMC; actives raise or lower the signal;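 on AC50: secreted prostaglandin E2 measured by ELISA in LPS-stimulated co-culture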
# Procedure, shortened: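 HUVEC plus human PBMC co-culture stimulated with LPS; secreted PGE2 quantified by ELISA 24 h after chemical dosing. Activity fitted bidirectionally against DMSO baseline; parallel SRB staining (0.1% SRB after 10% TCA fixation, 560 nm) flags overt cytotoxicity.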
# [13] = read-out: Macrophage colony-stimulating factor (MCSF), CSF1 (gene 1435); experiment: BSK_LPS_MCSF: BioMAP Diversity Plus: LPS Assay for Macrophage colony-stimulating factor (MCSF) Biomarker Activity (AID 2283083); conditions: primary human HUVEC with PBMC; actives raise or lower the signal
# Procedure, shortened: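 HUVEC–PBMC co-culture, M-CSF measured by ELISA 24 h after chemical dosing. Fitted in both directions relative to DMSO as negative control; overt cytotoxicity assessed by SRB total-protein staining in parallel cultures.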
# [14] = read-out: Tissue Factor, F3 (gene 2152); experiment: BSK_LPS_TissueFactor: BioMAP Diversity Plus: LPS Assay for Tissue Factor Biomarker Activity (AID 2283084); conditions: primary human HUVEC with PBMC; actives raise or lower the signal
# Procedure, shortened: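 Human umbilical vein endothelial cells co-cultured with PBMC were dosed with compound. Cell-surface CD142 was measured by ELISA 24 h later. Activity was fitted bidirectionally against DMSO, with SRB total-protein staining in parallel cultures for cytotoxicity.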
# [15] = read-out: Tumor necrosis factor (Homo sapiens) (UniProt P01375); experiment: BSK_LPS_TNFa: BioMAP Diversity Plus: LPS Assay for Tumour Necrosis Factor alpha (TNFa) Biomarker Activity (AID 2283085); conditions: primary human HUVEC with PBMC; actives raise or lower the signal
# Procedure, shortened: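 Human umbilical vein endothelial cells co-cultured with PBMC and stimulated with LPS. TNFa was measured by ELISA 24 h after chemical dosing, fitted bidirectionally relative to DMSO.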
# [16] = read-out: Vascular cell adhesion molecule 1 (VCAM1), VCAM1 (gene 7412); experiment: BSK_LPS_VCAM1: BioMAP Diversity Plus: LPS Assay for Vascular cell adhesion molecule 1 (VCAM1) Biomarker Activity (AID 2283086); conditions: primary human HUVEC with PBMC; actives raise or lower the signal
# Procedure, shortened: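 Human umbilical vein endothelial cells co-cultured with PBMC and stimulated with LPS; VCAM-1 measured by ELISA 24 h after dosing. Bidirectional curve fitting against DMSO baseline; cytotoxicity tracked in parallel by SRB total-protein staining.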
# [17] = read-out: CD40, CD40 (gene 958); experiment: BSK_SAg_CD40: BioMAP Diversity Plus: SAg Assay for CD40 Biomarker Activity (AID 2283088); conditions: primary human HUVEC with PBMC; actives raise or lower the signal
# Procedure, shortened: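 HUVEC plus PBMC co-culture, superantigen-activated, with CD40 read by ELISA 24 h after dosing. Curves fitted in both directions against DMSO. Overt cytotoxicity checked by parallel SRB total-protein staining.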
# [18] = read-out: CD69, CD69 (gene 969); experiment: BSK_SAg_CD69: BioMAP Diversity Plus: SAg Assay for CD69 Biomarker Activity (AID 2283089); conditions: primary human HUVEC with PBMC; actives raise or lower the signal;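 on AC50: cell surface CD69 protein quantified by ELISA with fluorescence detection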
# Procedure, shortened: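 HUVEC co-cultured with PBMC were dosed with chemical, and CD69 was measured by ELISA with fluorescence read-out 24 h later. Bidirectional curve fitting used DMSO as negative control and activity baseline.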
# [19] = read-out: Monocyte Chemoattractant Protein-1 (MCP1), CCL2 (gene 6347); experiment: BSK_SAg_MCP1: BioMAP Diversity Plus: SAg Assay for Monocyte Chemoattractant Protein-1 (MCP1) Biomarker Activity (AID 2283090); conditions: primary human HUVEC with PBMC; actives raise or lower the signal
# Procedure, shortened: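 MCP-1 levels in the endothelial–PBMC SAg co-culture were quantified by ELISA at 24 h post-dosing; both increases and decreases versus DMSO scored. Cytotoxicity monitored by SRB total protein in parallel cultures.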
# [20] = read-out: CD38, CD38 (gene 952); experiment: BSK_SAg_CD38: BioMAP Diversity Plus: SAg Assay for CD38 Biomarker Activity (AID 2283087); conditions: primary human HUVEC with PBMC; actives raise or lower the signal
# Procedure, shortened: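 Human HUVEC plus PBMC co-culture stimulated with superantigen; CD38 measured by ELISA 24 h after chemical dosing. Fluorescence read-out, bidirectional fit against DMSO; cytotoxicity tracked in parallel by SRB and Alamar Blue.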
# Chain of E-selectin (Homo sapiens) (P16581 whole entry, looked up): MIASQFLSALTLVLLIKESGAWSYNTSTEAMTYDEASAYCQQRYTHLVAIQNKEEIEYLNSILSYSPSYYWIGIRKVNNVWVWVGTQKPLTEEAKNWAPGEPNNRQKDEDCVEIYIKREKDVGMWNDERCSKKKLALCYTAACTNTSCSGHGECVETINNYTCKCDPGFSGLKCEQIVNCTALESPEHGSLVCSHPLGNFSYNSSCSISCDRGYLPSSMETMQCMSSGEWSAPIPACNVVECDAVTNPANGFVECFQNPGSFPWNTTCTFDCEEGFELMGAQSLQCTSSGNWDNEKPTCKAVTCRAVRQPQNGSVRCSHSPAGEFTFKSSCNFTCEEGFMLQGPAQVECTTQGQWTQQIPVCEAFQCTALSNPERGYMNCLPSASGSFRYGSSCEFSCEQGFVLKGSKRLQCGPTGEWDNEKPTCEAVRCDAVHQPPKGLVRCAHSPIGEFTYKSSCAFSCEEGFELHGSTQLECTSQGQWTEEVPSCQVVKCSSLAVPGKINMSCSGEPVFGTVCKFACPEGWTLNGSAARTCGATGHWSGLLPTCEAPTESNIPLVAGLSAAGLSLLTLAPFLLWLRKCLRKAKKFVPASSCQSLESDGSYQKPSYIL
# Chain of Tumor necrosis factor (Homo sapiens) (P01375 whole entry, looked up): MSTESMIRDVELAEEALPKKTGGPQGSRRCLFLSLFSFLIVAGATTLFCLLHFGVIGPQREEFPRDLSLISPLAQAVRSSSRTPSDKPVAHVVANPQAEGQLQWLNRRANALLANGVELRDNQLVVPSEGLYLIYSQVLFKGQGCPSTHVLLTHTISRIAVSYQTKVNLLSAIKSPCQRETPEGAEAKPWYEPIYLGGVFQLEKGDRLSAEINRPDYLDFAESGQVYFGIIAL
compound,measurement,setting,value
CCO[Si](CCCNC(N)=O)(OCC)OCC,outcome,[1],inactive
same,outcome,[2],inactive
same,outcome,[3],inactive
same,outcome,[4],inactive
same,outcome,[5],inactive
same,outcome,[6],inactive
same,outcome,[7],inactive
same,outcome,[8],inactive
same,outcome,[9],inactive
same,outcome,[10],inactive
same,outcome,[11],inactive
same,outcome,[12],inactive
same,outcome,[13],inactive
same,outcome,[14],inactive
same,outcome,[15],inactive
same,outcome,[16],inactive
same,outcome,[17],inactive
same,outcome,[18],inactive
same,outcome,[19],inactive
CCCCCCCCN(C)CCCCCCCC,outcome,[1],inactive
same,outcome,[2],inactive
same,outcome,[3],inactive
same,outcome,[4],inactive
same,outcome,[6],inactive
same,outcome,[7],inactive
same,outcome,[8],inactive
same,outcome,[9],inactive
same,outcome,[10],inactive
same,outcome,[12],inactive
same,outcome,[14],inactive
same,outcome,[15],inactive
same,outcome,[16],inactive
same,outcome,[20],inactive
same,outcome,[17],inactive
same,outcome,[18],inactive
same,outcome,[19],inactive
O=C(O)c1ccccc1-n1cc(C(=O)O)c(=O)c2cc(Nc3c(F)cc(F)cc3Cl)c(Cl)cc21,outcome,[1],inactive
same,outcome,[2],inactive
same,outcome,[3],inactive
same,outcome,[4],inactive
same,outcome,[5],inactive
same,outcome,[6],inactive
same,outcome,[7],inactive
same,outcome,[8],inactive
same,outcome,[9],inactive
same,outcome,[10],inactive
same,outcome,[11],inactive
same,outcome,[12],inactive
same,outcome,[13],inactive
same,outcome,[15],inactive
same,outcome,[16],inactive
same,outcome,[20],inactive
same,outcome,[17],inactive
same,outcome,[18],inactive
same,outcome,[19],inactive
CC1=CC(=O)/C(=C(/C)O)C(=O)O1,outcome,[1],inactive
same,outcome,[2],inactive
same,AC50,[3],0.396 µM (active)
same,outcome,[4],inactive
same,outcome,[5],inactive
same,outcome,[6],inactive
same,outcome,[7],inactive
same,outcome,[8],inactive
same,outcome,[9],inactive
same,AC50,[10],20 µM (active)
same,outcome,[12],inactive
same,outcome,[13],inactive
same,outcome,[15],inactive
same,outcome,[16],inactive
same,outcome,[20],inactive
same,outcome,[17],inactive
same,outcome,[18],inactive
same,outcome,[19],inactive
NC(=O)c1nc(-c2cccc(-c3cc(F)ccc3OCC(F)(F)C(F)(F)F)c2)n[nH]1,AC50,[1],35 µM (active)
same,AC50,[2],36.1 µM (active)
same,AC50,[3],34 µM (active)
same,AC50,[4],39.7 µM (active)
same,AC50,[6],22.6 µM (active)
same,AC50,[7],37.7 µM (active)
same,AC50,[8],33.7 µM (active)
same,AC50,[9],31.6 µM (active)
same,AC50,[10],41.4 µM (active)
same,AC50,[11],33.6 µM (active)
same,AC50,[12],38.2 µM (active)
same,AC50,[14],33.4 µM (active)
same,AC50,[15],37.4 µM (active)
same,AC50,[16],35.3 µM (active)
same,AC50,[20],29.5 µM (active)
same,AC50,[17],26.9 µM (active)
same,AC50,[18],26.2 µM (active)
same,AC50,[19],29 µM (active)
O=c1c(-c2ccc(O)cc2)coc2cc(O)cc(O)c12,outcome,[1],inactive
same,outcome,[2],inactive
same,outcome,[3],inactive
same,AC50,[4],20 µM (active)
same,outcome,[5],inactive
same,AC50,[6],14.3 µM (active)
same,AC50,[7],31.7 µM (active)
same,AC50,[8],20 µM (active)
same,AC50,[9],12 µM (active)
same,AC50,[10],16 µM (active)
same,AC50,[11],17.9 µM (active)
same,AC50,[12],10 µM (active)
same,AC50,[15],15.8 µM (active)
same,AC50,[16],13.9 µM (active)
same,AC50,[20],25.1 µM (active)
same,AC50,[17],25.6 µM (active)
same,AC50,[18],20 µM (active)
same,AC50,[19],18.7 µM (active)
